According to PubChem BioAssay (NCATS):
“And” between values parts separate entries of the source, which are not always exact repeats. Equal entries are not always repeated. Results filed as inconclusive are left out. Values without a mark were called inactive. The source made the active and inactive calls. The call rests on the fitted dose curve; in most records, active means well fitted cell-killing curve with a large enough effect; inconclusive means small, poorly fitted or top-dose-only effect, or effect the other way; inactive means no such curve, though single readings can be large or run the other way.

experiment: Viability qHTS for spleen associated tyrosine kinase inhibitor (SYKi) naive MV4-11 cells (AID 1963823); conditions: MV4-11 AML viability, CellTiter-Glo luminescence, 72 h; series mostly up to 45 µM; viability (% of control): at the top concentration; further: nearly all actives have a fitted effect of over 40% in size
Description: Department of Medicine, Hematology/Oncology
University Hospital Frankfurt, Germany.
Trials have shown promising clinical activity of the selective SYK inhibitor entospletinib in patients with high expressing HOXA9/MEIS1 acute leukemias. As the development of resistance mechanisms is a common problem in the use of targeted drugs, we performed a chemical library screen to identify drug sensitivities in SYK inhibitor resistant AML cells. […] Glucocorticoids are potent immunosuppressants which work in part by inhibiting the transcription of cytokine genes.
Described herein is a viability screen to look for activity in the SYK inhibitor naive cell line against four NCATS compound libraries (MIPE 5.0, NPC, NPACT, and Kinase) totaling 11372 compounds. Active hits were reacquired for confirmation and further secondary assay testing.
SEQUENCE No. (e.g., 1, 2, 3, etc.); […] (e.g., Cells, Incubation, Reagent, etc.); VALUE; DESCRIPTION.
1; Media; 2uL; white, solid-bottom Corning assay plate.
2; Compounds; 23nL; Echo acoustic dispenser.
3; Cell; 5uL; 500 cells per well.
4: Incubation; 72hr; 37 C, 5% CO2, 95% humidity.
5; Reagent; 3uL; CellTiter-Glo reagent (Promega).
6; Incubation; 10min; room temperature.
7; Detection; Luminescence; ViewLux plate reader (PerkinElmer).
NOTES (numbers refer to Sequence numbers above
1. Quantitative high-throughput screening (qHTS) of small molecule compounds was conducted on naive SYKi MV4-11 cell line.
2. Twenty-three nanoliter of small molecule compounds were added to each assay plates using the Echo acoustic dispenser (Beckman Coulter).
3. Cells were seeded into the assay plates at a final density of 500 cells in 5uL of media per well using the Multi-drop Combi dispenser.
4. Plates were covered with stainless steel gasketed lids and incubated for 72 hours at standard cell culture conditions.
5. Viability was assessed by adding 3uL of CellTiter-Glo detection reagent (Promega).
6. Plates were covered with gasket lids and incubated for 10 minutes at room temperature.
7. Luminescence was measured on a ViewLux plate reader (PerkinElmer).
Potency means the concentration at half of the fitted maximal effect.

SMILES | Potency | viability (% of control)
CCCN(CCC)C(=O)C(CCC(=O)OCCCN1CCN(CCOC(=O)Cc2c(C)n(C(=O)c3ccc(Cl)cc3)c3ccc(OC)cc23)CC1)NC(=O)c1ccccc1 (stereo not given) | 23.1 µM (active) | –
C[C@H](NC(=O)Cc1cc(F)cc(F)c1)C(=O)N[C@H](C(=O)OC(C)(C)C)c1ccccc1 | – | 70.1%
C[C@@H](Nc1ncnc2[nH]c(-c3ccc(O)cc3)cc12)c1ccccc1 | 4.11 µM (active) and 7.42 µM (active) | –
CC(=O)N(c1onc(C)c1C)S(=O)(=O)c1ccc(N)cc1 | – | 79.4%
CC[C@@H]1[C@H](F)C(=O)N[C@@H]1COc1nccc2cc(C(N)=O)c(OC)cc12 | 11.8 µM (active) | –
CN1CCC(=C2c3ccccc3CC(=O)c3sccc32)CC1 | 26.3 µM (active) | –
Cc1c(C)c2c(c(C)c1OC(=O)c1cccnc1)CC[C@@](C)(CCC[C@H](C)CCC[C@H](C)CCCC(C)C)O2 | – | 98.6%
COc1cc(/C=C/C(=O)O[C@H]2[C@H](O)[C@@H](CO)O[C@@]2(CO)O[C@H]2O[C@H](COC(=O)c3ccc(O)cc3)[C@@H](O)[C@H](O)[C@H]2O)cc(OC)c1OC | – | 77% [at 17.3 µM]
CC1(C)CCC2(C(=O)OC3OC(COC4OC(CO)C(O)C(O)C4O)C(O)C(O)C3O)CCC3(C)C(=CCC4C5(C)CCC(OC6OCC(O)C(O)C6O)C(C)(C)C5CCC43C)C2C1O (stereo not given) | – | 56.1% [at 9.25 µM]
CC(=O)N[C@@H](Cc1ccc(O)cc1)C(=O)O | – | 66.9%
CCOC(=O)[C@H](CCc1ccccc1)N[C@@H](C)C(=O)N1C(=O)N(C)C[C@H]1C(=O)O | inactive | –
CNC(=O)c1cc(Oc2ccc(NC(=O)c3cccc(C(F)(F)F)c3)cc2)ccn1 | 11.6 µM (active) | –
O=C(C[C@@H]1C(C(=O)O)=CO[C@@H](O[C@@H]2O[C@H](CO)[C@@H](O)[C@H](O)[C@H]2O)/C1=C\CO)OCCc1ccc(O)c(O)c1 | – | 82.3% [at 17.3 µM]
CC1(C)C2CCC(CO[C@@H]3O[C@H](CO[C@@H]4OC[C@](O)(CO)[C@H]4O)[C@@H](O)[C@H](O)[C@H]3O)C1C2 (stereo not given in full) | – | 83% [at 17.3 µM]
Cc1cc(NS(=O)(=O)c2ccc(N)cc2)nc(C)n1 | – | 67.1%
COC(=O)c1cc(Cl)c(NC(C)=O)cc1OC | – | 75.6%
CC1(C)CCC(c2ccc(Cl)cc2)=C(CN2CCN(c3ccc(C(=O)NS(=O)(=O)c4ccc(N[C@H](CCN5CCOCC5)CSc5ccccc5)c(S(=O)(=O)C(F)(F)F)c4)cc3)CC2)C1 | 116 nM (active) and 332 nM (active) | –
CC(C)(F)CC(NC(c1ccc(-c2ccc(S(C)(=O)=O)cc2)cc1)C(F)(F)F)C(=O)NC1(C#N)CC1 (stereo not given) | – | 63.5%
CCCCCCCCCCCCCC(=O)OC(C)C | – | 75%
COC(=O)C1=C(C)NC(c2ncc(F)cc2F)=N[C@H]1c1ccc(F)cc1Cl | 20.9 µM (active) | –

SMILES | Potency | viability (% of control)
CC(=O)NCCNc1cc(Cl)nn2c(-c3cccc(S(=O)(=O)N(C)C)c3)c(C)nc12 | 1.46 µM (active) | –
C=C1C(=O)OC2/C=C(\CO)CC/C=C(\C=O)C(O)C(OC(=O)C(C)CC)C12 (stereo not given) | 2.02 µM (active) | –
O=C(O)CCc1c(C(=O)O)[nH]c2cc(Cl)cc(Cl)c12 | – | 86.8% [at 17.3 µM]
NC1=N[C@H]2[C@H](CS[C@H]2CCCCC(=O)O)N1 | – | 66.9% [at 17.3 µM]
Nc1ccccc1NC(=O)c1ccc(CNC(=O)OCc2cccnc2)cc1 | 651 nM (active) and 742 nM (active) | –
CC12CC(O)C(O)C=C1c1cc(O)cc(O)c1C(=O)O2 (stereo not given) | – | 60.5%
c1ccc([C@H]2CN3CCSC3=N2)cc1 | – | 93.8%
CN(C)C(=O)C(CCN1CCC(O)(c2ccc(Cl)cc2)CC1)(c1ccccc1)c1ccccc1 | 16.8 µM (active) and 14.8 µM (active) | –
N#CC(=C(/N)Sc1ccccc1N)/C(C#N)=C(/N)Sc1ccccc1N | 10.3 µM (active) | –
CSc1cc2c(s1)c1cnn(Cc3ccccc3F)c(=O)c1n2C | – | 74.2%
CC(NC(=O)[C@H](Cc1ccccc1)NC(=O)OCc1ccccc1)C(=O)CF (stereo not given in full) | – | 60.4%
OC[C@@]1(O)CO[C@@H](OC[C@H]2O[C@@H](OCc3ccccc3)[C@H](O)[C@@H](O)[C@@H]2O)[C@@H]1O | – | 82.7% [at 17.3 µM]
OC[C@@]1(O)CO[C@@H](OC[C@H]2O[C@@H](Oc3ccccc3)[C@H](O)[C@@H](O)[C@@H]2O)[C@@H]1O | – | 77.9%
C[C@@H]1C[C@H](C)CN(CCC(=O)Nc2ccc(Br)cc2)C1 | – | 58.8%
COCCN1CCC(C(=O)NO)(S(=O)(=O)c2ccc(Oc3ccc(OC(F)(F)F)cc3)cc2)CC1 | 20.6 µM (active) | –
COc1cc(OC)c(C(=O)CCCN2CCCC2)c(OC)c1 | inactive | –
C[C@@H]1CCC2C(C)(C)[C@H](O)CC[C@]2(C)[C@@]12Cc1c(O)cc3c(c1O2)CNC3=O (stereo not given in full) | – | 5.25%
CC(=O)O[C@H]1CC[C@@]2(CI)C(=CC[C@@H]3[C@@H]2CC[C@]2(C)[C@@H]([C@H](C)CCCC(C)C)CC[C@@H]32)C1 | – | 88.4% [at 9.25 µM]
CC1=CCC2C(C)(CO)CCCC2(CO)C1CO (stereo not given) | – | 70.5%
Cc1ccc(-c2ccc3c(ccc4sc5c(c43)NC[C@@H](C)NC5=O)n2)cn1 | 2.59 µM (active) | –
